Data on 55 compounds can be found in ChEMBL document CHEMBL3988442, “University of Dundee, Small-Polar-MMV Screening Library” (2021).

Molecules are shown by their SMILES. Hit rate of the full screen: of about 48,000 compounds, about 13,000 (27%) showed an effect of 50% or more. Some of the results follow.

The assay concerns Wolbachia pipientis. In words: Anti-Wolbachia Cell-Based Screen. The assay is classed as functional. Details: scale not given: in the data most compounds retested in dose-response had high values. The following applies: 5 µM.
Regarding `Cc1ccc(C(=O)N2CCCCC2c2[nH]ncc2S(C)(=O)=O)s1` (stereo not given), the “Percent Effect” value is 77.94%.

Turning to `COCCO[C@@H]1CCN(C(=O)c2ccc[nH]2)[C@H]1Cc1cnn(C)c1`, the “Percent Effect” value was -18.74%.

Turning to `O=C1CC2(CCN(c3nncs3)C2)CN1c1ccccc1` (stereo not given), the “Percent Effect” value is 7.339%.

In the case of `Cc1ccc(C(=O)N2C[C@@H]3CC[C@H](C2)N(CC2CCC2)C3)s1`, the “Percent Effect” value is -1.222%.

In the case of `CC(C)(C)c1n[nH]c(C2CN(CCc3cccs3)CCO2)n1` (stereo not given), the “Percent Effect” value was 121.2%.

Consider `CCOCC(=O)N1CCc2nc(C)nc(NC(C)C)c2CC1`, for which the “Percent Effect” value stood at 81.04%.

As to `COc1cccc([C@H]2CN(C(C)=O)[C@@H]3CCN(Cc4ccsc4)C[C@H]23)c1.Cl`, the “Percent Effect” value is 57.96%.

Regarding `CNc1nc(C)c(C(=O)N2CCCCC2CCc2ccc(O)cc2)s1` (stereo not given), the “Percent Effect” value is -31.11%.

On to `CN(C)Cc1nn(C)c2c1CCN(S(=O)(=O)c1cccs1)C2`, for which the “Percent Effect” value is recorded as 12.48%.

Regarding `Cn1cc(CN2C[C@H]3CCC[C@@]3(COCC3CC3)C2)cn1.O=C(O)C(F)(F)F`, the “Percent Effect” value is 101.6%.

With `Cc1ccc(CNC(=O)CN2CCN(CC(O)C3CC3)CC2)cc1.Cl.Cl` (stereo not given), the “Percent Effect” value was -4.273%.

Take `Cc1cc(N(C)C)nc(N2CCn3c(nnc3C(C)C)C2)n1`: the “Percent Effect” value was determined as -5.2%.

As for `O=C(C1CC=CC1)N1CCC2(CC1)CN(Cc1ccccn1)CCO2`, the “Percent Effect” value was -14.52%.

For `CS(=O)(=O)NC[C@@H]1OC[C@H]2CN(C(=O)c3ccccn3)CC[C@H]21.O=C(O)C(F)(F)F`, the “Percent Effect” value is reported as -10.63%.

Regarding `Cc1ccoc1C(=O)N1CCc2ncnc(-c3cnn(C)c3)c2CC1`, the “Percent Effect” value is recorded as 95.42%.

For the compound `CC(=O)NC1CCN(C(=O)Nc2cccc(C(F)(F)F)c2)CC1`, the “Percent Effect” value is recorded as -0.6218%.

On to `CCNC(=O)[C@@H]1CCCN1C1(C(=O)NC)CCCCC1.Cl`, for which the “Percent Effect” value is 1.197%.

For the compound `O=C(O)C(F)(F)F.c1cnc(NCc2nnn3c2CN(CC2CC2)CCC3)nc1`, the “Percent Effect” value is on record as 97.82%.

In the case of `Cc1cc(CN(C)Cc2ncc(-c3ccccc3)o2)no1`, the “Percent Effect” value was 85.66%.

Regarding `CCCN(CC1CC1)C(=O)CN1CCCC1c1cnn(C)c1` (stereo not given), the “Percent Effect” value is -10.58%.

Turning to `O=C(Nc1cccc2c1CCCC2)c1cccc(CN2CC[C@H](O)C2)c1`, the “Percent Effect” value is reported as -13.79%.

For `COCCN1CCO[C@H]2CN(C(=O)c3cccs3)C[C@H]21.O=C(O)C(F)(F)F`, the “Percent Effect” value worked out at -7.528%.

In the case of `O=C(O)C(F)(F)F.O=C(c1cccs1)N1CC[C@@H]2CN(C3CCOCC3)CCO[C@@H]2C1`, the “Percent Effect” value was found to be 103%.

With `CCn1nc(C)cc1S(=O)(=O)N1CCC2(CCCN(C(C)C)C2=O)C1` (stereo not given), the “Percent Effect” value was determined as -24.78%.

`O=C(NCC1(O)COCCN(Cc2cccc(O)c2)C1)c1ccccn1` (stereo not given): the “Percent Effect” value was 141%.

For `O=C(c1ccc(Cl)cc1)N1CC2(CCNC2)OCc2ccccc21` (stereo not given), the “Percent Effect” value is reported as 113.7%.

For the compound `CCc1nc(CC(=O)N2CCN(c3cnccn3)CC2)cs1`, the “Percent Effect” value worked out at 8.255%.

On to `CNC(=O)c1cccc(NCCOc2ccc(CC#N)cc2)c1C`, for which the “Percent Effect” value was 12.16%.

With `Cc1[nH]c(=O)[nH]c(=O)c1CC(=O)N1CCC(Oc2ccc(F)cc2)CC1`, the “Percent Effect” value is given as -20.3%.

As to `O=C1C(NCc2ccccc2O)CCN1Cc1ccccc1` (stereo not given), the “Percent Effect” value amounted to -5.18%.

With `O=C(CNC(=O)c1ccccc1Cl)Nc1nccs1`, the “Percent Effect” value is 1.164%.

As to `CCN(CCSc1ccccc1)C(=O)c1cn([C@H]2CC[C@@H](N)CC2)nn1`, the “Percent Effect” value is on record as -3.362%.

As to `CC(=O)NCCCNCc1ccc(Cl)c2cccnc12`, the “Percent Effect” value is reported as -6.459%.

With `O=C(NCc1ccccc1CN1CCCC1)Nc1nncs1`, the “Percent Effect” value is 6.886%.

`Cc1ccsc1[C@@H]1CCN(C(=O)CCC(=O)N2CCCCCC2)C[C@H]1O`: the “Percent Effect” value is -6.445%.

Turning to `CC(C)c1cc(N2CCC(N(C)C)C2)n2nccc2n1` (stereo not given), the “Percent Effect” value came to 10.32%.

`COCCN1CCC2(CC1)CN(C(=O)C1CC1)c1ccc(F)cc12.O=C(O)C(F)(F)F`: the “Percent Effect” value is -7.452%.

As to `COc1ccccc1OCCCc1cc(C)nc(N)n1`, the “Percent Effect” value is given as -105.6%.

Take `COCC1CC2(CCN(C(=O)c3cccn3C)CC2)CN1C(C)C` (stereo not given): the “Percent Effect” value is -8.006%.

Take `CCNC(=O)CC1CC2(CCN(C(C)=O)CC2)c2cc(F)ccc21` (stereo not given): the “Percent Effect” value is recorded as -4.484%.

Turning to `Cn1ccnc1CN(CCO)C(=O)C1CCN(C(=O)C2CC2)CC1`, the “Percent Effect” value is reported as -5.097%.

On to `CS(=O)(=O)NCC1CCCN(C(=O)c2ccc3c(c2)CCC3)C1` (stereo not given), for which the “Percent Effect” value is recorded as -4.65%.

Take `CC(NC(=O)NCCOc1ccc(F)c(F)c1)c1nncn1C` (stereo not given): the “Percent Effect” value is given as 2.072%.

In the case of `O=C(NCC1CCOCC1)c1cc(-c2ccncc2)c2cnccc2n1`, the “Percent Effect” value stood at 108.8%.

As for `Cc1oc(-c2ccc(Cl)cc2)nc1C(=O)NC1=NCCS1`, the “Percent Effect” value came out at -49.42%.

As for `COC(=O)c1cccn1C1CCN(CCN2C(=O)CCC2=O)CC1`, the “Percent Effect” value is reported as 85.14%.

Take `Oc1ccccc1CN1CCC(n2cc(-c3ccc(F)cc3)nn2)CC1`: the “Percent Effect” value was -4.662%.

With `Cc1cc(C(N)=O)ccc1NC(=O)N1CCN(c2cccs2)CC1`, the “Percent Effect” value is reported as 1.471%.

On to `O=S(=O)(CCNCc1cccc2c1OCCO2)N1CCOCC1`, for which the “Percent Effect” value came out at -15.52%.

With `Cc1nccn1C1CCCN(C(=O)c2cc(O)nc3ccccc23)C1` (stereo not given), the “Percent Effect” value is reported as -15.61%.

Take `CS(=O)(=O)N1CCOC2(CCCN(c3ncc(F)cn3)C2)C1` (stereo not given): the “Percent Effect” value is given as 0.4401%.

For the compound `CCOc1ncccc1CNC(=O)Nc1ccc(CC)cc1`, the “Percent Effect” value amounted to 115%.

Turning to `CCC(C)N1Cc2c(C(=O)N3CCCC3)nn(C)c2C1.O=C(O)C(F)(F)F` (stereo not given), the “Percent Effect” value is 4.311%.

Regarding `COc1cccc(C2C3=C(COC3=O)Nc3[nH]nc(C)c32)c1O` (stereo not given), the “Percent Effect” value was determined as 0.9958%.

For the compound `Cn1cc(C(=O)N2CCOc3cc(F)ccc32)ccc1=O`, the “Percent Effect” value is listed as -3.875%.
